Test results from PubChem BioAssay (NCI).
This is part of a sample that, as a whole, favours compounds with a hit. Of some 83,000 tested, about 20% had one in any assay.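 Single-concentration screen, 48 h exposure, 96-well plates. Endpoint: percent growth. Below 10 = active.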 Unmarked numbers belong to inactive results. Activity calls are given as the source filed them.

Tested on: SK-OV-3 ovarian
Assay: NCI-60 one-dose screen, 48 h (100 = growth as untreated, 0 = no growth, -100 = all killed)
Conditions: 10 µM unless noted
Method: Growth inhibition of the SK-OV-3 human tumor cell line is measured as a screen for anti-cancer activity. Cells are grown in 96 well plates and exposed to the test compound for 48 hours. Compounds are tested at a single concentration, which is 10^-5 M for most compounds. The reported endpoint is percent growth (GI% or GIPRCNT), where numbers from 0 - 100% represent growth inhibition, and numbers from -100% - 0 represent cell death. For example, a value of 40 represents 60% growth inhibition. A value of 0 means no net growth occurred over the course of the experiment. A value of -40 indicates 40% of cells at the beginning of the experiment died by the end of the experiment. A value of -100 means all cells are dead at the end of the experiment.
NCI-60 Human Tumor Cell Lines Screen was performed using the standard one-dose NCI protocol, which is described in more detail at https://dtp.cancer.gov/discovery_development/nci-60/default.htm.
Compounds with GIPRCNT values below 10 were considered active. Activity score was based on GIPRCNT using the following formula: […]
Score is 0 for GIPRCNT values of 100 or above, 50 for GIPRCNT values of 0, and 100 for GIPRCNT values of -100.

Structure (SMILES) | growth
COC(=O)[C@]12CC[C@@H](C)[C@H](C)[C@@H]1C1=CC[C@@H]3[C@@]4(C)C(C=O)=C[C@@](C)(CO)C4=CC[C@@]3(C)[C@]1(C)CC2 | 76.3%
CSc1ccc(Cl)c(C(=O)Nc2sccc2C(N)=O)c1 | 115%
c1ccc2[nH]c(SSc3nc4ncncc4[nH]3)nc2c1 | 24.1%
CC(=O)NCC(=O)Nc1ccc(-c2nnc3ccccn23)nc1.CC(=O)NCC(=O)Nc1ccc(-c2nnc3ccccn23)nc1.[Pt+2] | 112%
O=C(CCCCCCCn1cc(-c2cccnc2)nn1)Nc1ccccc1-c1ccccc1 | 61.7%
CCOC(=O)c1c(C)nc2c(c1N)/C(=C/c1ccc(OC)cc1)C(=O)N2Cc1ccc(F)cc1 | 9.64% (active)
NC(=O)CC1(O)C=C(Br)C(=O)C(Br)=C1 | 99.1%
CCN(CC)CCCC(C)NCc1ccccc1 (stereo not given) | 118%
O=C(C[C@@]1(O)C(=O)Nc2c(Cl)ccc(Cl)c21)c1ccc(C2CC2)cc1 | 38.6%
COc1ccc(OC)c(Nc2nc3nonc3nc2Nc2cc(OC)ccc2OC)c1 | 46.1%
CN(CCC(=O)/C(=C\c1ccccc1)c1ccc(Cl)cc1)Cc1ccccc1 | 120%
O=[N+]([O-])c1ccccc1C(O)Cc1ccc2ccccc2n1 (stereo not given) | 84.9%
O=[N+]([O-])c1cccc(/C=C/c2ccccn2)c1 | 94%
Nc1c(-c2nc3ccccc3c(=O)[nH]2)nnn1-c1ccc(Cl)cc1 | 68.5%
O=[N+]([O-])c1ccc(-c2cc3c(Nc4ccc(Sc5nc6ccccc6s5)c(Cl)c4)ncnc3s2)cc1 | 37.1%
O=S(=O)(Nc1ccsc1-c1nc(-c2ccccc2)no1)c1cc(Cl)cc(Cl)c1 | 83.3%
O=C(NCc1cn(Cc2cccc(Oc3ccccc3)c2)nn1)c1cccnc1NCc1ccc(Cl)cc1 | 21.4%
C=C(C)C1CCC(=C)C2CCC3(C)OC12/C=C(/COC(C)=O)CCC3O (stereo not given) | 119%
COc1ccc(C2=NC(=O)NC2c2ccc(OC)cc2)cc1 (stereo not given) | 66.4%
Cc1cc(N(CCCNc2ccnc3cc(Cl)ccc23)Cc2ccccn2)nc(N2CCOCC2)n1 | 88.5%

Structure (SMILES) | growth
COc1cc(C(=O)Nc2cc(O)c(CC=C(C)C)c(O)c2)cc2c1O[C@]1(C)CC[C@@H](O)C(C)(C)[C@H]1C2 | 16.5%
C=C1C(=O)O[C@H]2[C@H]1CC/C(C(=O)NCCCCCCCCNC(=O)/C1=C/CC[C@@]3(C)O[C@H]3[C@H]3OC(=O)C(=C)[C@@H]3CC1)=C\CC[C@@]1(C)O[C@@H]21 | 93.5%
CCCCNCC(=O)Nc1ccc(C(=O)OCC)cc1 | 105%
O=C1/C(=C/c2ccc([N+](=O)[O-])cc2)COc2ccc(O)c(O)c21 | 89.2%
NC(N)=N/N=C(/c1ccccc1)c1ccccc1F | 19.5%
Cc1cccc(-c2cc(O)c(C(=O)N3CCOCC3)s2)c1 | 41.7%
Oc1[nH]c2ccccc2c1/C=c1/cc2c(c(-c3ccc(F)cc3)n1)=Nc1ccccc1-2 | -7.93% (active)
CC[C@@H](C[C@H](CCO)c1ccccc1)c1cc2ccccc2o1 | 93.9%
CCN(CC)CCOC(=O)N1c2ccccc2Sc2ccccc21 | 98%
CCCCNC(=O)c1cc(NCc2cc(O)ccc2O)ccc1O | 85.8%
CCCCCCNCc1cc(C(C)(C)C)cc(CNCCCCCC)c1O | -90.5% (active)
Cc1cn(C2CCCCC2)c(=O)[nH]c1=O | 112%
CCc1c(C(=O)N[C@@H]2c3cc(Cl)ccc3CC[C@@H]2O)[nH]c(C)c1C(C)=O | 74.4%
C=C(C)[C@@H]1CC[C@]2(C(=O)NCC(=O)O)CC[C@]3(C)[C@H](CC[C@@H]4[C@@]5(C)Cc6c([nH]c7ccccc67)C(C)(C)[C@@H]5CC[C@]43C)[C@@H]12 | 75.1%
CCNCCNc1cc(-c2ccc(C(F)(F)F)cc2)c(C#N)c2nc3cc(Cl)c(Cl)cc3n12 | 67.6%
CC(C)OCCCNCC(=O)Nc1ccc(S(=O)(=O)c2ccc(NC(=O)CNCCCOC(C)C)cc2)cc1 | 111%
CN(C)c1cnccn1 | 90.9%
CN(C)CCC(O)(Cc1ccccc1)c1ccccc1 (stereo not given) | 99.6%
Cn1ncc2c(Nc3ccc(Br)cc3)nc(Nc3ccc(Br)cc3)nc21 | 78.1%
Cc1ccc(-n2nnc(C3=NCCc4c3[nH]c3ccc(Cl)cc43)c2C)cc1 | 87%
